± gives the uncertainty stated by the source.
What follows are molecules tested on HEK293T-Rex XBP1-RLuc (assay: XBP1-RLuc splicing reporter activation, triplicate, relative to 500 nM thapsigargin (% of thapsigargin); higher = stronger IRE1/XBP1s reporter activation). Settings: 6.8 µM; 18 h; screen: confirmation.
Description: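 HEK293T-Rex cells stably expressing the ERSE-firefly luciferase (BiP promoter, ATF6-preferring) or XBP1-splicing Renilla luciferase (IRE1/XBP1s) reporter, 1536-well plates, compound at 6.8 µM for 18 hr at 37 °C; luminescence read […] and expressed as % activation = 100*(compound - median DMSO)/(median 500 nM thapsigargin - median DMSO). Primary screen was single-pass; confirmation screen in triplicate (mean ± SD).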

SMILES | XBP1-RLuc splicing reporter activation
O=C1/C(=C/c2ccc(O)c(O)c2)SC(=S)N1c1ccc(O)cc1 | 14.6 ± 1.1
CC(=O)Oc1ccc2cc(NC(=O)c3ccc(C)cc3)c(=O)oc2c1 | 12.1 ± 1.8
O=C1NC(=Nc2ccccc2)S/C1=C/c1ccc(O)c(O)c1 | 20.9 ± 2.1
Cc1cc2nc(-c3ccc(SCC#N)nc3)[nH]c2cc1C | 2.7 ± 0.91
COc1ccc2oc(=Nc3cc(F)ccc3F)c(C(N)=O)cc2c1 | 4.22 ± 1
Cc1ccc2c(N)c(C(=O)c3ccc4c(c3)OCO4)sc2n1 | 5.3 ± 0.72
Nc1nc(Nc2ccccc2)cc(-c2ccccc2)n1 | 1.44 ± 0.87
Nc1ccc2sc(-c3cc(Cl)c(N)c(Cl)c3)nc2c1 | 10.16 ± 0.093
Cc1ccc(NC(=S)NC(=O)C(=O)Nc2ccccc2)cc1 | 58.6 ± 3.3
COc1cccc(Nc2nc(-c3ccc(OC)c(F)c3)cs2)c1 | 1.64 ± 0.88
COc1ccc(-c2csc(N(CC3CCCO3)C(=O)CCl)n2)cc1 (stereo not given) | 2.74 ± 0.89
O=C(Nc1ccc(O)cc1)c1ccc2ccccc2c1 | 6.41 ± 0.68
NC(=O)c1c(NC(=O)/C=C/c2ccccc2)sc2c1CCCCC2 | 6.12 ± 0.94
Cc1ccc(O)c(NC(=O)c2cc(C(C)C)on2)c1 | 12.7 ± 0.5
COc1ccc(Nc2nccn3c(-c4ccsc4)cnc23)cn1 | 3.91 ± 0.5
Cc1ccn2cc(-c3ccc(O)c(O)c3)nc2c1 | 17.8 ± 5
COc1cn(-c2ccc(F)cc2)nc1C(=O)Nc1ccccc1SC | 15.5 ± 1.8
Oc1cccc(/C=N/Nc2ccc(Cl)nn2)c1O | 19 ± 1.9
Cc1ccccc1NC(=O)c1sc2nc(N)c(C#N)c(-c3ccc(C(C)C)cc3)c2c1N | 15.4 ± 2.4
O=C(N/N=C\C(Br)=C\c1ccccc1)c1n[nH]c2c1CCCC2 | 7.86 ± 1.6
